Values joined by “and” are separate entries in the source; they are usually repeats but may differ in a detail not shown here. Equal entries are not always repeated. Inconclusive results are not listed. A structure can be active in one record and inactive in another. Active and inactive are the calls of the source. Rule for the calls, unless noted: active = hit-call score of the fitted dose curve at least 0.9, where 1 is the maximum; inconclusive = response in the unintended direction; inactive = score below 0.9.
Experiments:
[1] = STM_H9_OrnCyssISnorm_ratio: Stemina devTOX quickPredict H9 human embryonic stem cell (hESC)-based Assay for Ornithine (ORN):Cystine (CYSS) Ratio (AID 2283714)
In short: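 Undifferentiated H9 hESCs were exposed to compound for 72h with media and chemical replaced every 24h. Final 24-h conditioned media were deproteinized and analysed by UPLC-HRMS. ORN and CYSS peak areas were normalized to C13 internal standards and the ratio taken versus 0.1% DMSO.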

[2] = CEETOX_H295R_MTT_cell_viability: Viability Assessment in the CeeTox HT-H295R MTT Assay (AID 2283718; active = hit-call score of the fitted dose curve at least 0.9, where 1 is the maximum; inactive = score below 0.9)
In short: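 H295R cells prestimulated 48 h with 10 uM forskolin, then exposed 48 h to test chemical (0.1% DMSO final). Viability by MTT (0.5 mg/ml, 4 h, 37 C), absorbance 570/650 nm; percent change versus DMSO, bidirectional fit.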

[3] = Tanguay_ZF_120hpf_TR_legacy: (Legacy) Oregon State University Tanguay Lab 120 Hour Post-fertilization zebrafish Assay for Touch Response (AID 2283667)
In short: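 Tropical 5D wild-type zebrafish embryos were exposed statically in sealed, foil-covered plates at 28C until 120 hpf, with 0.64% (vol/vol) final DMSO. Touch response was scored as present or absent; embryos that died were not scored.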

[4] = STM_H9_OrnithineISnorm_perc: Stemina devTOX quickPredict H9 human embryonic stem cell (hESC)-based Assay for Ornithine (ORN) Metabolite Biomarker, Normalized (AID 2283712; active = hit-call score of the fitted dose curve at least 0.9, where 1 is the maximum; inactive = score below 0.9;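 note: ornithine released into spent medium during last day measured by mass spectrometry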)
In short: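 H9 human embryonic stem cells kept pluripotent receive test chemical over 72 h, refreshed daily by media exchange. Media from the closing 24 h is deproteinized and analysed by UPLC-HRMS on an amide column; ornithine signal is scaled to labelled standard and vehicle.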

[5] = STM_H9_CystineISnorm_perc: Stemina devTOX quickPredict H9 human embryonic stem cell (hESC)-based Assay for Cystine (CYSS) Metabolite Biomarker, Normalized (AID 2283713; active = hit-call score of the fitted dose curve at least 0.9, where 1 is the maximum; inactive = score below 0.9)
In short: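 H9 hESC, pluripotent; compound 72h, re-dosed q24h with medium change. Last-24h medium → 40% acetonitrile deproteinization → UPLC-HRMS. CYSS area / C13-CYSS standard, then % of 0.1% DMSO median.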

[6] = Tanguay_ZF_120hpf_ActivityScore_legacy: (Legacy) Oregon State University Tanguay Lab 120 Hour Post-fertilization zebrafish Assay Score for Activity (AID 2283742)
In short: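 Tropical 5D wild-type zebrafish embryos, dechorionated with pronase at 4 hpf, were exposed singly from 6 hpf to 120 hpf statically at 28C in 0.64% DMSO. Malformations and mortality were scored as binary by brightfield, with the activity score combining 18 morphology components.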

[7] = ACEA_AR_agonist_AUC_viability: ACEA Biosciences xCELLigence Real-Time Cell Analysis on Androgen Receptor Agonism for Viability (AID 2283775);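 for AC50: viability read 80 hours after compound addition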
In short: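 Real-time impedance tracking of 22Rv1 growth, readings every 5 min for 5 h then hourly; area-under-curve viability endpoint at 80 hours, relative to DMSO. Compounds at eight concentrations, 1:4 steps, top 100 uM, n = 2.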

[8] = ACEA_AR_antagonist_AUC_viability: ACEA Biosciences xCELLigence Real-Time Cell Analysis on Androgen Receptor Antagonism for Viability (AID 2283776);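 note: hits lower the growth signal relative to DMSO meaning cytotoxicity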
In short: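 22Rv1 human prostate cancer cells were seeded on electrode plates, monitored overnight, then exposed to eight 1:4 dilutions from 100 uM final. Impedance-based growth kinetics at 80 h gave an AUC viability endpoint normalized to DMSO.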

[9] = CCTE_Padilla_ZF_144hpf_TERATOSCORE: (Legacy) CCTE's 144 Hour Post-fertilization zebrafish Assay Teratoscore, Padilla Lab (AID 2283679; active = hit-call score of the fitted dose curve at least 0.9, where 1 is the maximum; inactive = score below 0.9;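 note: zebrafish embryos with chorions exposed by immersion from 6-8 hpf to 5 dpf with daily renewal; teratogenicity score from eye scoring of death hatching and malformations at 144 hpf; higher score means more developmental defects relative to DMSO baseline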)
In short: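 Larvae scored by eye at 144 hpf for death, hatching and malformations after a day in clean Hanks'. Before that, daily-renewed exposure at 80 uM (0.4% DMSO, 26C) from roughly 6-8 hpf through 5 dpf, 4 embryos per chemical.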

SMILES: C=Cc1ccc(O)c(OC)c1
- AC50 [1]: 81000 nM (active)

SMILES: CC(C)CCOCCC(C)C
- outcome [2]: inactive

SMILES: O=C1NS(=O)(=O)c2ccccc21
- outcome [3]: inactive
- AC50 [4]: 113 nM (active)
- outcome [5]: inactive
- outcome [1]: inactive
- outcome [6]: inactive
- outcome [7]: inactive
- outcome [8]: inactive

SMILES: CC(C)(C)c1ccc(O)c(O)c1
- AC50 [1]: 76200 nM (active)
- outcome [2]: inactive

SMILES: COc1cccc(O)c1
- outcome [2]: inactive

SMILES: Cc1[nH]nc2c1N=C(c1ccccc1Cl)c1cc([N+](=O)[O-])ccc1N2
- outcome [3]: inactive
- AC50 [9]: 1.32 µM (active)
- AC50 [4]: 2080 nM (active)
- AC50 [5]: 1620 nM (active)
- AC50 [1]: 1850 nM (active)
- outcome [6]: inactive
- AC50 [7]: 1750 nM (active)
- AC50 [8]: 2040 nM (active)

SMILES: CCCCC(CC)C(=O)O (stereo unspecified)
- outcome [3]: inactive
- AC50 [4]: 134 nM (active)
- outcome [5]: inactive
- outcome [1]: inactive
- outcome [6]: inactive
- AC50 [7]: 4140 nM (active)
- outcome [7]: inactive
- outcome [8]: inactive

SMILES: CC(C)c1c(C(=O)Nc2ccccc2)c(-c2ccccc2)c(-c2ccc(F)cc2)n1CC[C@@H](O)C[C@@H](O)CC(=O)O
- AC50 [9]: 2.65 µM (active) and 3.07 µM (active)
- AC50 [7]: 4230 nM (active)
- AC50 [8]: 4960 nM (active)

SMILES: CC1=CC(=O)c2ccccc2C1=O
- AC50 [1]: 11800 nM (active)

SMILES: O=C(NCc1ncc(C(F)(F)F)cc1Cl)c1c(Cl)cccc1Cl
- outcome [2]: inactive

SMILES: CCCCCCCCCCCC(=O)O
- outcome [7]: inactive
- outcome [8]: inactive

SMILES: COc1cc([N+](=O)[O-])ccc1N
- outcome [2]: inactive
- outcome [7]: inactive
- outcome [8]: inactive

SMILES: NCc1cccc(CN)c1
- outcome [7]: inactive

SMILES: Cc1cc(C(=C2C=CC(=Nc3ccc(S(=O)(=O)O)cc3)C=C2)c2ccc(Nc3ccc(S(=O)(=O)O)cc3)cc2)cc(S(=O)(=O)O)c1N
- outcome [7]: inactive
- outcome [8]: inactive
